Tg IFNy HTS: inhibitors of Toxoplasma gondii growth with IFN-gamma; Toxoplasma gondii growth in IFN-gamma-treated host cells; active compounds read low; activity change, negative = inhibition, % (no concentration beside the values); actives 3.8% (n = 69,000); AID 1259416; in the data active = activity change below about -70%, passing the limit was not always enough;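 note: host cells are HeLa cells infected with Toxoplasma gondii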
Numbers stand for hits; ! = a repeat was not active. This excerpt belongs to a sample that is enriched for hits.

What do the screens show for `c1cncc(CN2CCOCC3(CCC(Cn4cncn4)O3)C2)c1` (stereo not drawn)?
Tg IFNy HTS: inactive

Results for COc1cc2c(cc1OC)[C@@H]1C(=O)c3ccc4c(c3O[C@@H]1CO2)CC(C(C)C)O4 (stereo partly drawn) ?
Tg IFNy HTS: -81.5

What do the screens show for `c1cncc(CN2CC3(CCNCC3)CC2COCC2CC2)c1` (stereo not drawn)?
Tg IFNy HTS: inactive

Results for Cc1noc(C)c1CN1CCO[C@H]2CN(C(=O)c3cccs3)C[C@@H]21 ?
Tg IFNy HTS: inactive

Results for Cc1nc(CN2CC3CN(Cc4ccccn4)CC3C2)cs1 (stereo not drawn) ?
Tg IFNy HTS: inactive

How did C=CCOC1C2CCC1N(Cc1ccccn1)CCO2 (stereo not drawn) do in these assays?
Tg IFNy HTS: -91.6

What do the screens show for `C[CH2][Hg][S]c1ccccc1C(=O)O`?
Tg IFNy HTS: -73!

What do the screens show for `CN1C(=O)C2(CCN(Cc3cccn3C)CC2)c2ccccc21`?
Tg IFNy HTS: inactive

Results for O=C(NCc1ccco1)c1cc2cccnc2n(Cc2ccc(Cl)cc2)c1=O ?
Tg IFNy HTS: inactive

How did Cc1nccc([C@H]2C[C@@H]3CCN(Cc4cnn(C)c4)C[C@@H]3O2)n1 do in these assays?
Tg IFNy HTS: inactive

Results for Fc1ccc(C(OCCN2CCCC2)c2ccc(Br)cc2)cc1 (stereo not drawn) ?
Tg IFNy HTS: inactive

How did Cc1cccnc1CC(C)NC1CCN(C(=O)c2ccccc2)CC1 (stereo not drawn) do in these assays?
Tg IFNy HTS: inactive

How did C=CCN1CCN(C)C2(CCN(Cc3ccncc3)CC2)C1=O do in these assays?
Tg IFNy HTS: inactive

How did CCN1C[C@H]2[C@H](OC)CCN(C(=O)c3cc(C4CC4)on3)[C@H]2C1 do in these assays?
Tg IFNy HTS: inactive

Results for O=C(Nc1ccc(F)c(Cl)c1)c1cc2cccnc2n(Cc2ccc(F)cc2)c1=O ?
Tg IFNy HTS: inactive

Results for COCCN1CCN(Cc2nccn2C)Cc2cccnc21 ?
Tg IFNy HTS: inactive

Results for O=C(Nc1ccc(Br)cc1F)c1cc2cccnc2n(Cc2ccccc2)c1=O ?
Tg IFNy HTS: inactive

How did O=C(Nc1cccc(Cl)c1)c1c(O)c2cccnc2n(Cc2ccccc2)c1=O do in these assays?
Tg IFNy HTS: inactive

What do the screens show for `CNC(=O)[C@@H]1COC[C@@H]2CN(CC(C)C)C[C@@H]21`?
Tg IFNy HTS: inactive

What do the screens show for `CNC(=O)[C@H]1C[C@H]2CN(CC3CC3)C[C@H]1O2`?
Tg IFNy HTS: inactive

What do the screens show for `C=CCOCc1cncc2c1CCN(S(=O)(=O)C1CC1)C2`?
Tg IFNy HTS: inactive

Results for Cc1noc(C)c1S(=O)(=O)N1CCN2CCNC(=O)C2C1 (stereo not drawn) ?
Tg IFNy HTS: inactive

Results for Cc1cc(NC(=O)c2cc3cccnc3n(Cc3ccccc3)c2=O)no1 ?
Tg IFNy HTS: inactive

What do the screens show for `CC[C@@H]1[C@@H](C)O[C@@](O)([C@@H](C)[C@H](O)[C@H](C)[C@H]2OC(=O)/C=C/C=C/[C@H](C)[C@H]([C@@H](C)[C@@H](O)[C@H](C)[C@@]3(O)C[C@@H](O[C@H]4C[C@H](O)[C@H](O)[C@H](C)O4)[C@H](CC)[C@@H](C)O3)OC(=O)/C=C/C=C/[C@H]2C)C[C@H]1O[C@H]1C[C@H](O)[C@H](O)[C@H](C)O1`?
Tg IFNy HTS: -74.8

What do the screens show for `O=C(Nc1ccc2c(c1)OCO2)c1cc2cccnc2n(Cc2ccc(F)cc2)c1=O`?
Tg IFNy HTS: inactive

How did c1nc(N2CCOCC2)nc2c1COCC21CCN(CC2CC2)C1 (stereo not drawn) do in these assays?
Tg IFNy HTS: inactive

What do the screens show for `CCN(CC)C(=O)C1=NOC2(CCNC2)C1` (stereo not drawn)?
Tg IFNy HTS: inactive

Results for CC(=O)O[C@H]1C[C@@H](OC(C)=O)C(C)(C)C2C[C@@H](OC(C)=O)[C@]3(C)C(CC[C@@]4(C)[C@H](c5ccoc5)C(=O)[C@H]5O[C@]543)[C@]21C (stereo partly drawn) ?
Tg IFNy HTS: inactive

What do the screens show for `CCN(CC)CCN1CCO[C@@H]2[C@@H](OCc3ccccn3)CC[C@H]21`?
Tg IFNy HTS: inactive

How did c1ccc(Cn2ccnc2)cc1 do in these assays?
Tg IFNy HTS: inactive

How did CN(C)[C@@H]1CN(Cc2ccoc2)[C@H]2COC[C@@H]12 do in these assays?
Tg IFNy HTS: inactive

Results for CCOC(=O)CN1C[C@H]2OCCN(c3ncc(F)cn3)[C@H]2C1 ?
Tg IFNy HTS: inactive

How did CCCn1ncc(C(=O)N(Cc2ccc3c(c2)OCO3)C2CC2)c1C do in these assays?
Tg IFNy HTS: inactive

Results for COCCN1CCC2(COCc3cnc(N4CCOCC4)nc32)C1 (stereo not drawn) ?
Tg IFNy HTS: -90.5

What do the screens show for `Cc1cccnc1CC(C)N(C)Cc1nc[nH]c1C` (stereo not drawn)?
Tg IFNy HTS: inactive

How did c1ccc(CO[C@H]2CN(Cc3ccco3)[C@H]3COC[C@@H]23)nc1 do in these assays?
Tg IFNy HTS: inactive

What do the screens show for `CC[C@H]1CN2CCC1C[C@@H]2[C@H](O)c1ccnc2ccc(OC)cc12` (stereo partly drawn)?
Tg IFNy HTS: -79.1

How did COc1ccc(C2=NCC(=O)N(Cc3nc(-c4ccccc4)oc3C)c3sc4c(c32)CCCC4)cc1 do in these assays?
Tg IFNy HTS: -87.0

What do the screens show for `C[C@@H]1O[C@@H](O[C@H]2CC[C@]3(C=O)C4CC[C@]5(C)[C@@H](C6=CC(=O)OC6)CC[C@]5(O)C4CC[C@]3(O)C2)[C@H](O)[C@H](O)[C@H]1O` (stereo partly drawn)?
Tg IFNy HTS: inactive

Results for CCN1CCC2(COCc3cnc(NCC4CC4)nc32)C1 (stereo not drawn) ?
Tg IFNy HTS: inactive

How did Fc1ccc(C(OCCN2CCN(C/C=C/c3ccccc3)CC2)c2ccc(F)cc2)cc1 do in these assays?
Tg IFNy HTS: -81.4!

Results for C=CCOC1C2CCC1N(Cc1cccc(C)n1)CCO2 (stereo not drawn) ?
Tg IFNy HTS: -71.0

How did COc1ccc(CC(=O)N2CCN(Cc3ccc4c(c3)OCO4)CC2)cc1OC do in these assays?
Tg IFNy HTS: inactive

What do the screens show for `Fc1cccnc1OC1C2CCC1N(Cc1ccco1)CCO2` (stereo not drawn)?
Tg IFNy HTS: inactive

How did Cc1cccc(CN2CC[C@@H]3OCCN(S(=O)(=O)C4CC4)[C@@H]3C2)n1 do in these assays?
Tg IFNy HTS: inactive

What do the screens show for `O=C(NCCc1c[nH]c2ccccc12)c1cc2cccnc2n(Cc2ccccc2)c1=O`?
Tg IFNy HTS: inactive

Results for Clc1ccc(CSC(Cn2ccnc2)c2ccc(Cl)cc2Cl)cc1 (stereo not drawn) ?
Tg IFNy HTS: -83.6

How did Cc1ccc(N2CC[C@@H]3[C@H]2CCN3Cc2ccc(C)o2)nn1 do in these assays?
Tg IFNy HTS: inactive

How did c1nc(NCC2CC2)nc2c1COCC21CCN(CC2CC2)C1 (stereo not drawn) do in these assays?
Tg IFNy HTS: inactive

What do the screens show for `CCOc1ccc(/C=C/C(=O)C2C(=O)N(C)C3(C)CC2c2cc(Cl)ccc2O3)cc1OC` (stereo not drawn)?
Tg IFNy HTS: inactive

Results for CNc1ccccc1C(=O)O ?
Tg IFNy HTS: inactive

Results for CCOC1CC2(CCN(CC(=O)O)CC2)c2cc(OC)ccc21 (stereo not drawn) ?
Tg IFNy HTS: inactive

How did O=C(NCc1ccccc1)c1c(O)c2cccnc2n(Cc2ccccc2)c1=O do in these assays?
Tg IFNy HTS: -116

Results for CO[C@H]1CCN(C(=O)c2ccc(C)cn2)[C@H]2CN(CC3CC3)C[C@@H]12 ?
Tg IFNy HTS: inactive

Results for O=C(Cn1cc(C(F)(F)F)ccc1=O)N1CCC2(CCCNC2)C1 (stereo not drawn) ?
Tg IFNy HTS: inactive

Results for O=C(Nc1ccc(F)c(Cl)c1)c1c(O)c2cccnc2n(Cc2ccccc2)c1=O ?
Tg IFNy HTS: inactive

Screening results deposited in PubChem by Broad Institute.
